Results filed as inconclusive are left out. Active and inactive are the calls of the source. Calls come from the whole dose curve; as a rule, active = well fitted inhibition curve with a large enough effect; inconclusive = small, poorly fitted or top-dose-only effect; inactive = flat fitted curve, though single readings scatter.
system: Zika virus NS2B-NS3 protease; experiment: Primary screen GU AMC qHTS for Zika virus inhibitors (AID 1347154); conditions: Zika NS2B-NS3 unlinked protease, AMC fluorogenic substrate; series mostly up to 54.1 µM; activity change, negative = inhibition: at the top concentration; note: nearly all actives have a fitted effect of over 70% in size;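 for activity change, negative = inhibition: 0% = no-inhibitor control and -100% = no-enzyme control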
Summary of the method: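 Fluorogenic AMC-substrate cleavage by noncovalent NS2B-NS3 protease complex (25 nM, pH 8.0 Tris buffer with Tween 20) followed for 15 minutes at room temperature (~20% conversion). Percent inhibition from ex340/em450 signal change, fitted by 4-parameter Hill equation.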
Potency is the fitted concentration of half-maximal effect.

SMILES	activity change, negative = inhibition	Potency
COc1ccc(C(=O)NCc2ccc(OCCN(C)C)cc2)cc1OC	5.58% (inactive)	–
CCCNC(C)C(=O)Nc1c(C)csc1C(=O)OC (stereo not given)	-1.74% (inactive)	–
Nc1ncnc(Nc2ccccc2)n1	-3.33% (inactive)	–
Nc1ccc(C(=O)Oc2ccccc2)c(O)c1	-3.07% (inactive)	–
CC[N+](CC)(CC(=O)Nc1c(C)cccc1C)Cc1ccccc1	-5.06% (inactive)	–
CCCCCOC(=O)Nc1nc(=O)n([C@@H]2O[C@H](C)[C@@H](O)[C@H]2O)cc1F	-3.55% (inactive)	–
Cc1c(I)c(=O)n(-c2ccccc2)n1C	-0.609% (inactive)	–
CC1(C)S[C@@H]2[C@H](NC(=O)C(C(=O)O)c3ccccc3)C(=O)N2[C@H]1C(=O)O (stereo not given in full)	-4.44% (inactive)	–
Cc1ccc(S(=O)(=O)NC(=O)NC2CCCCCCC2)cc1	1.13% (inactive)	–
C[N+](C)(C)CC(O)CC(=O)[O-] (stereo not given)	-0.987% (inactive)	–
C[C@]1(Cn2ccnn2)[C@H](C(=O)O)N2C(=O)C[C@H]2S1(=O)=O	-6.63% (inactive)	–
O=C1c2ccccc2C(=O)C1c1ccc(Br)cc1	-13.4% (inactive)	–
OC(CCN1CCCC1)(c1ccccc1)C1CCCCC1 (stereo not given)	-0.475% (inactive)	–
Cc1c(Cn2ccnc2)c2ccccc2n1CCC(=O)O	-1.7% (inactive)	–
O=C(OOC(=O)c1ccccc1)c1ccccc1	-3.25% (inactive)	–
CO[C@@]1(NC(=O)C(C(=O)O)c2ccc(O)cc2)C(=O)N2C(C(=O)O)=C(CSc3nnnn3C)CO[C@@H]21 (stereo not given in full)	-5.11% (inactive)	–
O=C(O)CCC(=O)O	2.01% (inactive)	–
O=C(O)COC(=O)Cc1ccccc1Nc1c(Cl)cccc1Cl	2.23% (inactive)	–

SMILES	activity change, negative = inhibition	Potency
CCOC(=O)[C@H](CCc1ccccc1)N[C@@H](C)C(=O)N1Cc2cc(OC)c(OC)cc2C[C@H]1C(=O)O	–	inactive
O=C(O)C(S)C(S)C(=O)O (stereo not given)	-3.88% (inactive)	–
Nc1ccc(S(=O)(=O)c2ccc(N)cc2)cc1	-2.42% (inactive)	–
CC(=O)N[C@@H](Cc1ccc(O)cc1)C(=O)O	1.49% (inactive)	–
CC(C)NC[C@@H](O)COc1ccc(CC(N)=O)cc1	-3.99% (inactive)	–
CN1C[C@@H]2C[C@H]1CN2c1cc2c(cc1F)c(=O)c(C(=O)O)cn2C1CC1	–	8.82 µM (active)
CCN(CC)CCc1nc(-c2ccccc2)no1	-1.69% (inactive)	–
COc1ccccc1Oc1c(NS(=O)(=O)c2ccc(C(C)(C)C)cc2)nc(-c2ncccn2)nc1OCCO	1.03% (inactive)	–
NS(=O)(=O)c1cc(-c2nn[nH]n2)c(NCc2cccs2)cc1Cl	-11.4% (inactive)	–
CCOc1ccc(C(=O)OCCN(CC)CC)cc1	-2.57% (inactive)	–
CN[C@@H]1[C@H](O)[C@H](NC)[C@H]2O[C@@]3(O)C(=O)C[C@@H](C)O[C@H]3O[C@@H]2[C@H]1O	-3.26% (inactive)	–
NC(=O)N[C@@H](CCC(=O)O)C(=O)O	-2.22% (inactive)	–
CC[N+](C)(CC)CCOC(=O)C1c2ccccc2Oc2ccccc21	-2.52% (inactive)	–
NS(=O)(=O)c1cc2c(cc1C(F)(F)F)NCNS2(=O)=O	-9.75% (inactive)	–
Cc1cc(C)nc(NS(=O)(=O)c2ccc(N)cc2)n1	0.367% (inactive)	–
COc1ccccc1OC(=O)Oc1ccccc1OC	-0.417% (inactive)	–
CC1CCc2cc(F)cc3c(=O)c(C(=O)O)cn1c23 (stereo not given)	-1.11% (inactive)	–

Source: PubChem BioAssay (NCATS)
